Here are results for 61 molecules from the antibiotic and cytotoxicity screens of Wong et al. (2023).

Among all 39,000 compounds or so, about 3,300 (8.5%) were called active. What follows is part of a selection rich in actives, with near analogues and random picks from the rest.

The assay has as its system HepG2. The assay is described as follows: cytotoxicity call (relative viability < 0.9). To be noted: 10 µM.
For the molecule `CCN(CC)CCOC(=O)C(c1ccccc1)c1ccccc1.Cl`, the cytotoxicity call was “inactive”. Next, `O=C(OC(C(F)(F)F)C(F)(F)F)N1CCN(Cc2ccc(C(F)(F)F)cc2N2CCCC2)CC1`: “inactive”; `CO[C@@H](CN(C)S(=O)(=O)c1cn(C)cn1)[C@H](C)CN(C(=O)Nc1ccc(C(F)(F)F)cc1)[C@@H](C)CO`: “inactive”. For `Cc1cc2n(c(=O)c1C(N)=O)CCO2` the value was “inactive”; for `CC=Cc1ccc(OC)cc1`, “active”. In the case of `C[C@@H]1CN([C@@H](C)CO)C(=O)Cc2cc(NC(=O)Nc3ccc(F)cc3)ccc2O[C@H]1CN(C)Cc1ccc(C(=O)Nc2ccccc2N)cc1`, the cytotoxicity call was “inactive”. `O=C(Nc1cccc2cccnc12)[C@@H]1[C@H](c2ccc(C(F)(F)F)cc2)CC(=O)N1C(=O)OCc1ccccc1`: the cytotoxicity call is “inactive”. For `CO[C@H](CN(C)C(=O)Nc1ccc(C(F)(F)F)cc1)[C@H](C)CN(Cc1ccccc1Cl)[C@@H](C)CO` the value was “inactive”. For `O=C(C[C@H]1CC[C@@H]2[C@H](COC[C@@H](O)CN2Cc2cc(F)ccc2F)O1)N[C@H]1CCN(Cc2ccccc2)C1` the value was “active”; for `Cc1ccc(S(=O)(=O)Nc2ccc3c(c2)C(=O)N([C@@H](C)CO)C[C@H](C)[C@@H](CN(C)Cc2ccc4c(c2)OCO4)OCCCC[C@H](C)O3)cc1`, “inactive”.

With `CN(C)CC(=O)N[C@@H]1C=C[C@H](CC(=O)NCCN2CCCCC2)O[C@H]1CO`, the cytotoxicity call was “inactive”. Next, `C[C@@H]1CN([C@@H](C)CO)C(=O)Cc2cc(NC(=O)CCCN(C)C)ccc2O[C@@H]1CN(C)S(=O)(=O)c1ccc(Cl)cc1`: “inactive”; `CC(=O)OC1CC(OC(C)=O)C2(C)C(CC(=O)C3(C)C2CCC2(C)C(c4ccoc4)OC(=O)C4OC423)C1(C)C` (stereo not drawn): “inactive”; `Cc1noc(C)c1S(=O)(=O)Nc1ccc2c(c1)C(=O)N([C@H](C)CO)C[C@H](C)[C@@H](CN(C)C(=O)NC1CCCCC1)O2`: “inactive”. `COC(=O)[C@@H](NC(=O)Cn1cc(CCC(=O)NO)nn1)c1ccccc1`: the cytotoxicity call is “inactive”.

Regarding `C[C@H](CO)N1C[C@H](C)[C@H](CN(C)S(=O)(=O)c2ccc(F)cc2)Oc2ccc(NS(=O)(=O)c3ccc(F)cc3)cc2CC1=O`, the cytotoxicity call is “inactive”. Regarding `C[C@@H]1CN([C@@H](C)CO)C(=O)c2cc(NS(=O)(=O)c3ccc(Cl)cc3)ccc2O[C@@H]1CN(C)Cc1ccc(-c2ccccc2)cc1`, the cytotoxicity call was “active”.

Regarding `Cc1noc(C)c1NC(=O)N(C)C[C@H]1OCCCC[C@H](C)Oc2ccc(NC(=O)c3ccccc3)cc2C(=O)N([C@H](C)CO)C[C@@H]1C`, the cytotoxicity call is “inactive”.

For `C[C@@H]1CCCCO[C@H](CN(C)Cc2ccc(Cl)c(Cl)c2)[C@@H](C)CN([C@@H](C)CO)C(=O)c2cc(N(C)C)ccc2O1`, the cytotoxicity call is “inactive”. In the case of `C[C@H](CO)N1C[C@H](C)[C@H](CN(C)C(=O)NC2CCCCC2)OCCCC[C@H](C)Oc2ccc(NS(=O)(=O)c3ccccc3)cc2C1=O`, the cytotoxicity call was “active”. For `C[C@@H]1CN([C@H](C)CO)C(=O)CCCn2nncc2CO[C@@H]1CN(C)C(=O)c1ccc(N2CCN(C)CC2)cc1` the value was “inactive”; for `C[C@H](CO)N1C[C@H](C)[C@@H](CN(C)S(=O)(=O)c2ccc(C#N)cc2)OCc2cnnn2CCCC1=O`, “inactive”; for `C[C@H](CO)N1C[C@H](C)[C@H](CN(C)S(=O)(=O)c2ccc(F)cc2)Oc2ccc(NC(=O)Nc3cccc4ccccc34)cc2CC1=O`, “active”. For `Cc1[nH]c2ncnn2c(=O)c1NS(C)(=O)=O` the value was “inactive”; for `C[C@@H]1CN([C@H](C)CO)C(=O)c2cc(NC(=O)NC3CCCCC3)ccc2O[C@@H](C)CCCCO[C@H]1CN(C)C(=O)Nc1ccc(C(F)(F)F)cc1`, “inactive”. For `C[C@@H]1CN([C@@H](C)CO)C(=O)c2cc(NC(=O)Cn3cnnn3)ccc2O[C@@H]1CN(C)C(=O)Nc1cccc2ccccc12` the value was “inactive”. Regarding `CNC[C@@H]1Oc2ccc(NC(=O)Cn3cnnn3)cc2C(=O)N([C@H](C)CO)C[C@@H]1C`, the cytotoxicity call was “inactive”. Next, `CS(=O)(=O)O.OC(CCN1CCCCC1)(c1ccccc1)c1ccccc1`: “inactive”.

Turning to `COc1cc(C[C@H]2CO[C@H](c3ccc(O)c(OC)c3)[C@@H]2CO[C@H]2O[C@@H](CO)[C@@H](O)[C@@H](O)[C@@H]2O)ccc1O`, the cytotoxicity call was “active”.

In the case of `CCCNC(=O)N(C)C[C@H]1Oc2cc(C#Cc3ccccn3)ccc2S(=O)(=O)N([C@@H](C)CO)C[C@@H]1C`, the cytotoxicity call was “inactive”. For `O=C(C[C@H]1C[C@@H]2c3cc(NS(=O)(=O)c4ccccc4)ccc3O[C@@H]2[C@@H](CO)O1)NC1CCCCC1` the value was “inactive”; for `C[C@@H]1CCCCO[C@@H](CN(C)Cc2ccc(C(=O)O)cc2)[C@H](C)CN([C@H](C)CO)C(=O)c2cc(NC(=O)Nc3ccccc3)ccc2O1`, “inactive”.

Regarding `Cc1ccc(S(=O)(=O)N[C@H]2CC[C@@H](CC(=O)NCc3ccc(Cl)c(Cl)c3)O[C@H]2CO)cc1`, the cytotoxicity call is “inactive”. Next, `C[C@@H]1[C@@H]([Si](C)(C)F)[C@H](CCn2cc([C@H](O)c3ccccc3)nn2)O[C@@]12C(=O)N(c1ccccc1)c1ccccc12`: “active”. Next, `C[C@H](CO)N1C[C@H](C)[C@@H](CN(C)Cc2ccc(C(=O)Nc3ccccc3N)cc2)Oc2ccc(NS(=O)(=O)c3ccc(Cl)cc3)cc2C1=O`: “inactive”; `COC1OC2OC3(C)CCC4C(C)CCC(C1C)C24OO3` (stereo not drawn): “inactive”. Next, `Cc1noc(C)c1NC(=O)Nc1ccc2c(c1)C(=O)N([C@@H](C)CO)C[C@@H](C)[C@@H](CN(C)Cc1ccc(Cl)c(Cl)c1)OCCCC[C@@H](C)O2`: “active”.

With `C[C@@H]1CN([C@H](C)CO)C(=O)c2cc(NC(=O)Nc3ccc(F)cc3)ccc2O[C@@H]1CN(C)CC1CCCCC1`, the cytotoxicity call was “inactive”. As to `C[C@H]1CN([C@@H](C)CO)S(=O)(=O)c2ccc(C#Cc3ccccc3F)cc2O[C@H]1CN(C)C(=O)Cc1ccncc1`, the cytotoxicity call is “inactive”.

Turning to `CC(C)Sc1n[nH]c(=O)[nH]c1=O`, the cytotoxicity call was “inactive”. For `C[C@@H]1CN([C@H](C)CO)C(=O)c2cccc(NS(=O)(=O)c3ccc(Cl)cc3)c2O[C@H]1CN(C)Cc1ccc(C(=O)Nc2ccccc2N)cc1` the value was “inactive”; for `C[C@@H]1CCCCO[C@H](CN(C)C(=O)Nc2ccc(F)cc2)[C@@H](C)CN([C@@H](C)CO)C(=O)c2cc(NC(=O)Nc3ccc(C(F)(F)F)cc3)ccc2O1`, “inactive”. Next, `COc1ccc2c(c1)c(CC(=O)OCC(=O)O)c(C)n2C(=O)c1ccc(Cl)cc1`: “inactive”; `C[C@@H]1CN([C@@H](C)CO)C(=O)c2cc(NC(=O)Nc3ccccc3)ccc2O[C@@H]1CN(C)Cc1ccc(Cl)c(Cl)c1`: “active”; `COCC(=O)Nc1ccc2c(c1)C(=O)N(C)[C@@H]1CC[C@H](CC(=O)N3CCc4ccccc4C3)O[C@@H]1CO2`: “inactive”. As to `C#CCN(C)CCCOc1ccc(Cl)cc1Cl.Cl`, the cytotoxicity call is “inactive”.

Consider `C[C@@H]1CN([C@@H](C)CO)C(=O)Cc2cc(NC(=O)Cc3cn(C)c4ccccc34)ccc2O[C@@H]1CN(C)S(C)(=O)=O`, for which the cytotoxicity call was “inactive”.

In the case of `C[C@@H]1CN([C@@H](C)CO)C(=O)c2c(c3ccccc3n2C)-c2ccccc2CO[C@@H]1CN(C)Cc1ccc(Cl)c(Cl)c1`, the cytotoxicity call was “inactive”.

For `Cc1noc(C)c1S(=O)(=O)Nc1ccc2c(c1)C(=O)N([C@H](C)CO)C[C@H](C)[C@H](CN(C)S(=O)(=O)c1ccccc1)O2`, the cytotoxicity call is “inactive”.

On to `COc1ccc(CN(C)C[C@@H]2OCCCC[C@H](C)Oc3ccc(NC(=O)Nc4cccc5ccccc45)cc3C(=O)N([C@H](C)CO)C[C@H]2C)cc1`, for which the cytotoxicity call is “active”.

With `C[C@H]1CN([C@@H](C)CO)C(=O)c2cc(NC(=O)CCCCCC(=O)Nc3ccccc3N)ccc2O[C@H]1CN(C)Cc1ccc(-c2ccccc2)cc1`, the cytotoxicity call is “inactive”. `C#CC1(O)CCC2C3CCc4cc(O)ccc4C3CCC21C` (stereo not drawn): the cytotoxicity call was “active”. For `COc1ccccc1[C@@H](NC(=O)C1CCN(CCOc2ccc(Cl)cc2Cl)CC1)c1ccccn1`, the cytotoxicity call is “inactive”. For `COc1ccc(NC(=O)Nc2ccc3c(c2)C(=O)N([C@@H](C)CO)C[C@H](C)[C@H](CN(C)Cc2ccc4c(c2)OCO4)OCCCC[C@@H](C)O3)cc1` the value was “inactive”; for `Cc1ccccc1S(=O)(=O)N1C[C@H](O)COC[C@@H]2O[C@@H](CC(=O)NCCc3ccccc3)CC[C@H]21`, “inactive”; for `C[C@H](CO)N1C[C@H](C)[C@@H](CN(C)S(=O)(=O)c2ccc(F)cc2)OCCCC[C@H](C)Oc2ccc(NS(=O)(=O)c3ccc(Cl)cc3)cc2C1=O`, “inactive”. Next, `C[C@@H]1CN([C@@H](C)CO)C(=O)c2cc(NC(=O)Cc3ccccc3)ccc2O[C@@H](C)CCCCO[C@H]1CN(C)S(=O)(=O)c1ccc(Cl)cc1`: “inactive”; `CCS(=O)(=O)N1C[C@]2(CCN(CC2)C(=O)c2cccnc2)c2c(n(c3cc(ccc23)OC)C)[C@H]1CO`: “inactive”. Next, `C[C@@H]1CN([C@H](C)CO)C(=O)c2cc(NC(=O)C3CCCCC3)ccc2O[C@@H](C)CCCCO[C@H]1CN(C)C(=O)Nc1ccccc1`: “inactive”; `C[C@H]1CN([C@@H](C)CO)C(=O)c2cccc(NS(=O)(=O)c3ccc(F)cc3)c2O[C@@H]1CN(C)Cc1ccncc1`: “inactive”.

`COc1ccccc1C(=O)Nc1ccc2c(c1)C(=O)N(C)[C@@H]1CC[C@@H](CC(=O)NCc3ccc(Cl)c(Cl)c3)O[C@@H]1CO2`: the cytotoxicity call is “active”.
